# Measured values: PubChem BioAssay (NCATS)
# Results filed as inconclusive are left out. A call without a number means that no potency is given here. The source made the active and inactive calls. The call rests on the fitted dose curve; in most records, active means well fitted curve in the direction sought with a large enough effect; inconclusive means small, poorly fitted or top-dose-only effect, or another doubt; inactive means no such curve, though single readings can be large; an effect the other way counts as inactive or inconclusive.
# Experiments:
# [1] = target: Chromobox protein homolog 1 (Homo sapiens) (UniProt P83916); test: qHTS Validation Assay for Inhibitors of HP1-beta Chromodomain Interactions with Methylated Histone Tails (AID 488953); further: nearly all actives have a fitted effect of over 50% in size; further: potency means the concentration at half of the fitted maximal effect
# How it was run: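 AlphaScreen proximity readout: streptavidin donor and Ni-chelate acceptor beads, 10 ug/mL final, 30 min dark, RT. Complex of 50 nM HP1-beta and 50 nM b-H3(1-18)K9me3 formed 30 min, then compound-treated 30 min; PBS pH 7.4/0.01% Tween-20.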
# [2] = target: Methanococcus maripaludis chaperonin (MmCpn) (UniProt Q6LX38); test: High-Throughput Screening for Modulators of Cytosolic Chaperonin Activity: MmCpn Primary Screen (AID 488978);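 further: 50 nM MmCpn enzyme hydrolysing 30 µM ATP at 37 °C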
# How it was run: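 Measures ATPase turnover of the M. maripaludis chaperonin (50 nM final) against 30 uM ATP over 10 min at 37C, with compound added 5 min beforehand at room temperature. ADP is quantified by HTRF immunodetection.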
# [3] = target: Transient receptor potential cation channel subfamily V member 1 (Homo sapiens) (UniProt Q8NER1); test: HTS Assay for Compounds that Act as Enhancers of the Vanilloid Receptor 1 (AID 488979)
# How it was run: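 Calcium influx kinetics via Fluo-8 (480/520 nm) in TRPV1-expressing cells, 2000/well cultured overnight at 35.5C. Compound-alone read 3 min (agonist phase), followed by EC20 capsaicin challenge for 2 min (enhancer phase).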
# [4] = target: D(1A) dopamine receptor (Homo sapiens) (UniProt P21728); test: HTS Assay for Allosteric Agonists of the Human D1 Dopamine Receptor: Primary Screen for Agonists (AID 488981)
# How it was run: (§1)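 Calcium flux in an inducible, force-coupled HEK293 Trex D1 line (overnight at 30 C): agonist mode is the 180 s kinetic read after compound; potentiator mode is the following 180 s read after dopamine at EC20.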
# [5] = target: D(1A) dopamine receptor (Homo sapiens) (UniProt P21728); test: HTS Assay for Allosteric Agonists of the Human D1 Dopamine Receptor: Primary Screen for Potentiators (AID 488982); further: potency means the concentration at half of the fitted maximal effect
# How it was run: as §1
# [6] = target: D(1A) dopamine receptor (Homo sapiens) (UniProt P21728); test: HTS Assay for Allosteric Agonists of the Human D1 Dopamine Receptor: Primary Screen for Antagonists (AID 488983);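 further: calcium flux response to an EC80 dopamine challenge measured with no-wash dye; nearly all actives have a fitted effect of over 65% in size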; further: potency means the concentration at half of the fitted maximal effect
# How it was run: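 Calcium flux readout, no-wash dye, inducible HEK293 T-REx D1 line (force-coupled). Compound added after 10 s baseline, 180 s kinetic read; then dopamine at EC80, further 180 s read.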
# [7] = Validation screen for small molecules that induce genotoxicity in human embryonic kidney (HEK293T) cells expressing luciferase-tagged ELG1 (AID 493106)
# How it was run: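 qHTS format; 2,000 HEK293T ELG1-luc cells/well; 23 nL compound via pin tool; 16 hr, 37 °C/5% CO2; ONE-Glo, 30 min RT; luminescence read.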
# [8] = target: ATPase family AAA domain-containing protein 5 (Homo sapiens) (UniProt Q96QE3); test: Validation screen for small molecules that inhibit ELG1-dependent DNA repair in human embryonic kidney (HEK293T) cells expressing luciferase-tagged ELG1 (AID 493107); further: nearly all actives have a fitted effect of over 70% in size; further: potency means the concentration at half of the fitted maximal effect
# Excerpt: NIH Molecular Libraries Probe Production Network [MLPCN]
# NIH Chemical Genomics Center [NCGC]
# Assay Provider: Kyungjae Myung, NHGRI, NIH
# Keywords: MLPCN, qHTS, NCGC, genotoxicity, cancer
# Cancer cells divide rapidly compared to normal cells in the body. During cell division, cancer cells need to duplicate their genome by DNA replication. The failure of genome duplication leads to cancer cells' death. Therefore, inhibitors of DNA replication could specifically kill cancer cells. Based on this concept, many chemotherapeutic agents were developed and have been used to treat cancer patients. However, there are a limited number of agents available in the clinical setting, and some of those that do exist have low efficacy and severe side effects. Therefore, if we can find the compounds that effectively block DNA replication either by directly damaging DNA or by inhibiting other cellular mechanisms, the options for cancer treatment will be broadened. With this in mind, we developed a quantitative high-throughput ELG1-luciferase reporter gene assay. Small molecules that specifically block ELG1 function in response to DNA damage can be identified by monitoring the suppression of luciferase activity. Since ELG1 defines a pathway for repairing DNA damage, agents blocking ELG1 function can be used to sensitize cancer cells to chemotherapeutic agents whose mechanism of action involves the induction of DNA damage.
# For genotoxicity screening, 2,000 cells in 4 uL/well were dispensed into white, solid-bottom 1536-well plates using a solenoid-based dispenser. Following transfer of 1 uL 5-Fluorouridine and 23 nL compound or DMSO vehicle by a pin tool, the plates were incubated 16 hr at 37 °C and 5% CO2. 5 ul ONE-Glo (Promega) was then added to each plate and following a 30 min incubation at room temperature, luciferase activity was quantified on a ViewLux CCD-based plate reader.
# [9] = target: ATP-dependent 6-phosphofructokinase (Trypanosoma brucei brucei) (UniProt O15648); test: qHTS Assay to Find Inhibitors of T. brucei phosphofructokinase: hit validation (AID 492961);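 further: luminescence reports ADP formed as PFK phosphorylates fructose-6-phosphate with ATP; series mostly up to about 51 µM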
# How it was run: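 In this biochemical qHTS validation, titrated compounds were tested against 1.25 nM PFK with 0.1 mM ATP and 0.5 mM F6P. Percent activity came from controls lacking or containing enzyme.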
# [10] = target: Thyrotropin receptor (Homo sapiens) (UniProt P16473); test: qHTS Assay for Antagonists of the Thyroid Stimulating Hormone Receptor (AID 488980); further: series mostly up to about 58 µM
# How it was run: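 Cells expressing human TSHR (HEK293) are dispensed in HBSS/HEPES containing 70 uM RO 20-1724, compound is added, then TSH at EC80 (4 nM final). Antibody in lysis buffer follows, 30 minutes at room temperature before HTRF detection.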
# Sequence of ATP-dependent 6-phosphofructokinase (Trypanosoma brucei brucei) (O15648 whole entry, looked up): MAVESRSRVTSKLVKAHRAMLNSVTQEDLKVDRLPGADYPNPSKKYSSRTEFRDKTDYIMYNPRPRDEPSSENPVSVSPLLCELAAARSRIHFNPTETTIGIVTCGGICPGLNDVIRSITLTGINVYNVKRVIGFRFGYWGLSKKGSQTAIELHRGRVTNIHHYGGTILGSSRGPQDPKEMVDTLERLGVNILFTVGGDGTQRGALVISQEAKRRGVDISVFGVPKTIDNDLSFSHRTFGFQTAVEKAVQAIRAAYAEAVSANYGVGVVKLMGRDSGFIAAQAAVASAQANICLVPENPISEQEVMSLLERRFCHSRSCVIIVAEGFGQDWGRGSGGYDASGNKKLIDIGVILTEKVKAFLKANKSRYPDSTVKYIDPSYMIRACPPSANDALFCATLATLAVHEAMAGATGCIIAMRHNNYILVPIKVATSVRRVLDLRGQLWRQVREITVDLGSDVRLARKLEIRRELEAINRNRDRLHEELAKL
# Sequence of Thyrotropin receptor (Homo sapiens) (P16473 whole entry, looked up): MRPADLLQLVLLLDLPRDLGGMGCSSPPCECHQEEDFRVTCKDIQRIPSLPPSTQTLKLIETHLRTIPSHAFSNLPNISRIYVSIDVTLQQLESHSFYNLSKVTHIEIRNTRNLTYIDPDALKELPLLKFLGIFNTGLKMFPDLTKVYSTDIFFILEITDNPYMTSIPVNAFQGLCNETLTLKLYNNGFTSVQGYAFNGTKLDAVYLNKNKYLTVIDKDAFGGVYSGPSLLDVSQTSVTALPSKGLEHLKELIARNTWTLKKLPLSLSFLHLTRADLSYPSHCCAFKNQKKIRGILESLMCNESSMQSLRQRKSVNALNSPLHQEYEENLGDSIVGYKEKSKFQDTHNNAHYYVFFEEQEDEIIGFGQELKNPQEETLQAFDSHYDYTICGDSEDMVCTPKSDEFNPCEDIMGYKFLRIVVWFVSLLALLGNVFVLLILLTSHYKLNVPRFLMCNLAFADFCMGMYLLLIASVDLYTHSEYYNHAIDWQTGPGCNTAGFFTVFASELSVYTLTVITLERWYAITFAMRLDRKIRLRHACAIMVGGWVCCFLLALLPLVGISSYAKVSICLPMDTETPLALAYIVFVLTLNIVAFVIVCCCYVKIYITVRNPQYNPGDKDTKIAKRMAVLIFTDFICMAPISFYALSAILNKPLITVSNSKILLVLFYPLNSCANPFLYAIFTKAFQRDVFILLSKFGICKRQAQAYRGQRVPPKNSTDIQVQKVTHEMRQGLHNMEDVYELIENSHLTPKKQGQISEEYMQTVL
# Sequence of ATPase family AAA domain-containing protein 5 (Homo sapiens) (Q96QE3 whole entry, looked up, the tested form may be a part): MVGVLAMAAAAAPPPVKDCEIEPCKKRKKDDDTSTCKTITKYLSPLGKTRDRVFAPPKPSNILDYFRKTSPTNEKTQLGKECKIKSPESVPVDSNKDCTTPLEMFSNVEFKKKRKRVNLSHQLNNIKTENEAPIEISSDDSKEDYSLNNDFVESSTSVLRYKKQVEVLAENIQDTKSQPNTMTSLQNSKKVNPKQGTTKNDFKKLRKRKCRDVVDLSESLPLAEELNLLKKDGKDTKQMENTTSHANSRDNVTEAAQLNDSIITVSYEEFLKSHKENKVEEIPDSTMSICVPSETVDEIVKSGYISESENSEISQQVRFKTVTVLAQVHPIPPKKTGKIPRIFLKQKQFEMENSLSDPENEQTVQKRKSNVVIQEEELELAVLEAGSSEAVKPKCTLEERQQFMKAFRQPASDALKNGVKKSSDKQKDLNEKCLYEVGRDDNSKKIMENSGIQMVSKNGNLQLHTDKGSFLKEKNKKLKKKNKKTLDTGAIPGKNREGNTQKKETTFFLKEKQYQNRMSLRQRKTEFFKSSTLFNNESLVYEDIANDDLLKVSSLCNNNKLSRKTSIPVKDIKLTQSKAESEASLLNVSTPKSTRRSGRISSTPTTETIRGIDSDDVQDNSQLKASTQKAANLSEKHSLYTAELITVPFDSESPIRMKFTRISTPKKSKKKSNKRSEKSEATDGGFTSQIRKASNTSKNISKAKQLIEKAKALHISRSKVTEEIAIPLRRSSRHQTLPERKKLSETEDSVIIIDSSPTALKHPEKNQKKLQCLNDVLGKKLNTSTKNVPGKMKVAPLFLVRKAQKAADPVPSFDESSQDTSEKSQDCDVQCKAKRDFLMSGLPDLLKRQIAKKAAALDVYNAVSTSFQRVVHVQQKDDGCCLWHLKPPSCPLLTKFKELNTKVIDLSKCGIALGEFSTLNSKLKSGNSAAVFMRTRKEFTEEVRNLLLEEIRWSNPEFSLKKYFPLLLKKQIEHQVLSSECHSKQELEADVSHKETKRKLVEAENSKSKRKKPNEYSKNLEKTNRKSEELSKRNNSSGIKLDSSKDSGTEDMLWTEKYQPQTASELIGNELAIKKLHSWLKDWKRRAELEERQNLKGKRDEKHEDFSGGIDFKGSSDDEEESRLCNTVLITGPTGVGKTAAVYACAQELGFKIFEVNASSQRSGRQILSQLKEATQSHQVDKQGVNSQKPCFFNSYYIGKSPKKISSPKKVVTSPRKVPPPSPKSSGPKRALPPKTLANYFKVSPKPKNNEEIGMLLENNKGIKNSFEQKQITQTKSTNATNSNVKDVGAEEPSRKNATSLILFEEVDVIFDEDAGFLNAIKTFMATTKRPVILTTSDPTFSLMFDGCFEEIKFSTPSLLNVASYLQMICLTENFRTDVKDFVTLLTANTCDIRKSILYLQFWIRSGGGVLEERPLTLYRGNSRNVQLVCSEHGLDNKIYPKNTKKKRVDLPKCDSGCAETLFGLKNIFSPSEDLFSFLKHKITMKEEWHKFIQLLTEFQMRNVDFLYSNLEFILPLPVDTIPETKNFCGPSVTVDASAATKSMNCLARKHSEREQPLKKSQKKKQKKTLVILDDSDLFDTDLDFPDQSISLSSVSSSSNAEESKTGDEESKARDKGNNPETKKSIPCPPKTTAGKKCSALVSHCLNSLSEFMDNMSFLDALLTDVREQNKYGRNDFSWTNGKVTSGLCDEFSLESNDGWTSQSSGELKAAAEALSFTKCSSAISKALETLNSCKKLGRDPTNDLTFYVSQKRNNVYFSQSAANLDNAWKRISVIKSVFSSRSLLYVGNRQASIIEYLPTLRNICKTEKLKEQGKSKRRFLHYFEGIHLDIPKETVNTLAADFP
# Sequence of Chromobox protein homolog 1 (Homo sapiens) (P83916 whole entry, looked up): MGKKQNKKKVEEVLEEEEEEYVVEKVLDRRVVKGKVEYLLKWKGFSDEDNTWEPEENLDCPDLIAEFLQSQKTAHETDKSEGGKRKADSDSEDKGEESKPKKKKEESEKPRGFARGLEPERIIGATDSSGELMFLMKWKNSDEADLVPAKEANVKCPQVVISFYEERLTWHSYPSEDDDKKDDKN
# Sequence of Methanococcus maripaludis chaperonin (MmCpn) (Q6LX38 1-543): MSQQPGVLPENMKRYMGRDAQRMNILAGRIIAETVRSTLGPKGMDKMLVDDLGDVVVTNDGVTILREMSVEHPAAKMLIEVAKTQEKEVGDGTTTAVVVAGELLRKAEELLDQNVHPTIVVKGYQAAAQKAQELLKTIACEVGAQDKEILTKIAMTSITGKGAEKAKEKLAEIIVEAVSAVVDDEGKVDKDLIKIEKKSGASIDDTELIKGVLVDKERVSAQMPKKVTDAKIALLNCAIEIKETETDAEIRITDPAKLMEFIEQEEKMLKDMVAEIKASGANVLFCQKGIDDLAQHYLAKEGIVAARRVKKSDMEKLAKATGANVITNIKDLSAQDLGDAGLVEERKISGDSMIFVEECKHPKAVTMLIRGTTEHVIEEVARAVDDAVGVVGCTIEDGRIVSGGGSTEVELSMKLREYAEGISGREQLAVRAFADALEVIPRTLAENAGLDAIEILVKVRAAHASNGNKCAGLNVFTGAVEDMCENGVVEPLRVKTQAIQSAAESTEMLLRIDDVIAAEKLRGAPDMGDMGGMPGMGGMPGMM
# Sequence of D(1A) dopamine receptor (Homo sapiens) (P21728 whole entry, looked up): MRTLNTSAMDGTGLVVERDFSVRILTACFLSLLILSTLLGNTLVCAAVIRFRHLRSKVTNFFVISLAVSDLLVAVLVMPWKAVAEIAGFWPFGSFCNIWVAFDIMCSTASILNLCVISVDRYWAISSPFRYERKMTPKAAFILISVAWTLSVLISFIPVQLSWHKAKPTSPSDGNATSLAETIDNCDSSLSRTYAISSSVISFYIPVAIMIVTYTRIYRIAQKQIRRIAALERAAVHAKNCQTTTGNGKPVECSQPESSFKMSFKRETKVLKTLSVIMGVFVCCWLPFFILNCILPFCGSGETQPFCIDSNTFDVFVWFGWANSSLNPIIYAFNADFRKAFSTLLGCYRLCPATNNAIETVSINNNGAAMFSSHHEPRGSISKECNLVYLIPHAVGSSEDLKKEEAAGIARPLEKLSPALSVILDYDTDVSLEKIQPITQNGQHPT
smiles,measurement,setting,value
COC(=O)C1=CCCN(C)C1,Potency,[1],inactive
same,outcome,[2],inactive
same,outcome,[3],inactive
same,outcome,[4],inactive
same,Potency,[5],inactive
same,Potency,[6],inactive
same,outcome,[7],inactive
same,Potency,[8],inactive
CCS(=O)(=O)C(C)(C)S(=O)(=O)CC,Potency,[9],inactive
OC(O)C(Cl)(Cl)Cl,Potency,[9],inactive
OC(c1ccccc1)(c1ccccc1)C1CCNCC1,Potency,[9],inactive
CN1C[C@H](C(=O)N[C@]2(C)O[C@@]3(O)[C@@H]4CCCN4C(=O)[C@H](Cc4ccccc4)N3C2=O)C[C@@H]2c3cccc4[nH]cc(c34)C[C@H]21,Potency,[5],inactive
same,Potency,[6],8.91 µM (active)
COP(=O)(OC)OC=C(Cl)Cl,Potency,[9],inactive
NC(=O)CN1CCCC1=O,Potency,[1],inactive
same,outcome,[2],inactive
same,outcome,[3],inactive
same,outcome,[4],inactive
same,Potency,[5],inactive
same,Potency,[6],inactive
same,Potency,[9],inactive
same,outcome,[7],inactive
same,Potency,[8],inactive
CCCCCCCCC(=O)NCc1ccc(O)c(OC)c1,outcome,[10],inactive
CCN(Cc1ccc(Cl)nc1)/C(=C/[N+](=O)[O-])NC,Potency,[9],inactive
Nc1ccc(N)cc1,Potency,[9],inactive
O=C(NC(=O)c1c(F)cccc1F)Nc1cc(Cl)c(OC(F)(F)C(F)C(F)(F)F)cc1Cl (configuration not stated),Potency,[9],inactive
O=c1n(Cl)c(=O)n(Cl)c(=O)n1Cl,Potency,[9],inactive
NC(=O)OCCCc1ccccc1,Potency,[9],inactive
C[C@]12CC[C@H]3[C@@H](CC=C4C[C@@H](O)CC[C@@]43C)[C@@H]1CC[C@@H]2O,Potency,[9],inactive
NC(N)=NCCC[C@H](N)C(=O)O,Potency,[1],inactive
c1ccc2nc(N3CCNCC3)ccc2c1,outcome,[3],inactive
N#Cc1nn(-c2c(Cl)cc(C(F)(F)F)cc2Cl)c(N)c1S(=O)C(F)(F)F (configuration not stated),Potency,[9],inactive
c1cc2c(c(N3CCNCC3)c1)OCCO2,Potency,[9],inactive
NC(N)=N/N=C/c1c(Cl)cccc1Cl,Potency,[5],inactive
O=C1CC2(CCCC2)CC(=O)N1CCCCN1CCN(c2ncccn2)CC1,Potency,[1],inactive
CCC1(c2ccccc2)CCC(=O)NC1=O (configuration not stated),Potency,[9],inactive
COC(=O)C1=C(C)NC(C)=C(C(=O)OC)C1c1ccccc1[N+](=O)[O-],Potency,[1],35.5 µM (active)
same,Potency,[5],2.59 µM (active)
same,Potency,[8],18.3 µM (active)
CN1C(=O)CN=C(c2ccccc2)c2cc([N+](=O)[O-])ccc21,Potency,[9],inactive
C[N+](C)(C)CCOC(=O)C(O)(c1ccccc1)c1ccccc1,Potency,[9],inactive
Clc1ccc(CO/N=C(\Cn2ccnc2)c2ccc(Cl)cc2Cl)c(Cl)c1,Potency,[9],inactive
Cc1c(Cl)c(=O)oc2cc(OP(=O)(OCCCl)OCCCl)ccc12,Potency,[9],inactive
CC(C)C(Br)C(=O)NC(N)=O (configuration not stated),Potency,[9],inactive
CC(C)(O)C(Cl)(Cl)Cl,Potency,[9],inactive
CN1C(=O)[C@@H](NC(=O)c2cc3ccccc3[nH]2)N=C(c2ccccc2)c2ccccc21,Potency,[9],inactive
CCCCCCCCCCCC[N+](C)(C)CCOc1ccccc1,Potency,[9],inactive
CCOC(=O)Nc1ccc(NCc2ccc(F)cc2)nc1N,Potency,[1],39.8 µM (active)
O=C(O)c1nn(Cc2ccc(Cl)cc2Cl)c2ccccc12,Potency,[1],inactive
same,outcome,[2],inactive
same,outcome,[3],inactive
same,outcome,[10],inactive
same,outcome,[4],inactive
same,Potency,[5],inactive
same,Potency,[6],inactive
same,Potency,[9],inactive
same,outcome,[7],inactive
same,Potency,[8],inactive
CC(N)C(=O)OC(C)(C)Cc1ccc(Cl)cc1 (configuration not stated),outcome,[3],inactive
same,outcome,[10],inactive
COc1ccc(C(=O)N2CCCC2=O)cc1,Potency,[1],inactive
same,outcome,[2],inactive
same,outcome,[3],inactive
same,outcome,[10],inactive
same,outcome,[4],inactive
same,Potency,[5],inactive
same,Potency,[6],inactive
same,outcome,[7],inactive
same,Potency,[8],inactive
CC[C@H]1CN2CCc3cc(OC)c(OC)cc3[C@@H]2C[C@@H]1C[C@H]1NCCc2cc(OC)c(OC)cc21,outcome,[7],inactive
same,Potency,[8],0.259 µM (active)
